# Assay results published in PubChem BioAssay (NCI).
# This is part of a sample that, as a whole, favours compounds with a hit. Of some 83,000 tested, about 20% had one in any assay.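 Growth was measured after 48 h exposure to one concentration of compound in 96-well plates. Values under 10 count as active.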 Unmarked numbers belong to inactive results. Calls of active or inactive are those of the source.
# What was measured:
# Test in all cases: NCI-60 one-dose screen, 48 h (100 = growth as untreated, 0 = no growth, -100 = all killed)
# Conditions in all cases: 10 µM unless noted
# HCT-15 colon = tested on: HCT-15 colon
# HT29 colon = tested on: HT29 colon
# SNB-75 CNS = tested on: SNB-75 CNS
# SNB-19 CNS = tested on: SNB-19 CNS
# U251 CNS = tested on: U251 CNS
# PC-3 prostate = tested on: PC-3 prostate
# SK-MEL-5 melanoma = tested on: SK-MEL-5 melanoma
# UACC-62 melanoma = tested on: UACC-62 melanoma
# LOX IMVI melanoma = tested on: LOX IMVI melanoma
# SK-MEL-28 melanoma = tested on: SK-MEL-28 melanoma
# SK-MEL-2 melanoma = tested on: SK-MEL-2 melanoma
# EKVX NSCLC = tested on: EKVX NSCLC
# SN12C renal = tested on: SN12C renal
# UO-31 renal = tested on: UO-31 renal
# TK-10 renal = tested on: TK-10 renal
# ACHN renal = tested on: ACHN renal
# CAKI-1 renal = tested on: CAKI-1 renal
# CCRF-CEM leukemia = tested on: CCRF-CEM leukemia
# MOLT-4 leukemia = tested on: MOLT-4 leukemia
SMILES,growth (HCT-15 colon),growth (HT29 colon),growth (SNB-75 CNS),growth (SNB-19 CNS),growth (U251 CNS),growth (PC-3 prostate),growth (SK-MEL-5 melanoma),growth (UACC-62 melanoma),growth (LOX IMVI melanoma),growth (SK-MEL-28 melanoma),growth (SK-MEL-2 melanoma),growth (EKVX NSCLC),growth (SN12C renal),growth (UO-31 renal),growth (TK-10 renal),growth (ACHN renal),growth (CAKI-1 renal),growth (CCRF-CEM leukemia),growth (MOLT-4 leukemia)
N#CC1=C(/N=C/c2ccccc2)Oc2c(ccc3ccccc23)C1c1ccc([N+](=O)[O-])cc1 (centres undefined),91.4%,102%,60.4%,94.9%,97.4%,78.7%,86.9%,87.2%,90.4%,118%,90.8%,70.7%,93.5%,59.5%,166%,87.9%,70.1%,94.5%,94.4%
COc1cc(/C=N/NC(=O)c2cnn3c2NC(c2ccccc2)C3)ccc1OCc1ccccc1 (centres undefined),2.36% (active),-35.6% (active),26.1%,19.3%,4.86% (active),-31% (active),5.94% (active),-33.7% (active),22%,24.1%,6.28% (active),32.1%,29.2%,32.6%,-0.854% (active),10.7%,0.476% (active),17.1%,14.7%
CCCCCN1C=C/C(=C\C(=O)N(C)c2ccc(Oc3ccccc3)cc2)c2ccccc21,98.4%,53.6%,104%,88.2%,80.1%,77.6%,62.6%,76.9%,86.6%,102%,98%,56.6%,87.5%,85.3%,92.1%,102%,93.1%,75.4%,70.8%
C#CCNC(=O)[C@H](Cc1ccccc1)NC(=O)[C@]12CC[C@@H](C(=C)C)[C@@H]1[C@H]1CC[C@@H]3[C@@]4(C)CCC(=O)C(C)(C)[C@@H]4CC[C@@]3(C)[C@]1(C)CC2,70.7%,52.9%,99.2%,82.6%,69.1%,33%,78.2%,59.5%,75.4%,98.1%,86.8%,79%,76%,54%,65.3%,75.7%,55.4%,65.1%,46.3%
Cc1nc(N)nc(N[C@@H](C)c2nc3cccc(NCc4ccc(C(=O)NO)cc4)c3c(=O)n2-c2ccccc2)n1,110%,77.3%,69.6%,71.3%,52.7%,88%,77.3%,59.1%,72.8%,70%,74.7%,76.8%,84.5%,68.4%,80.3%,101%,77.5%,23.2%,32.9%
CC1(C)c2[nH]c3ccccc3c2C[C@]2(C)[C@H]3C(=O)C=C4[C@@H]5C[C@@](C)(C(N)=O)CC[C@]5(C)CC[C@@]4(C)[C@]3(C)CC[C@@H]12,65.8%,56.3%,89.3%,78.6%,70.4%,42.1%,72%,70.6%,83%,93.3%,81.8%,68.4%,72%,42.6%,70.5%,76.7%,82.8%,66.7%,32.6%
CCOC(=O)Oc1c(OC)cc(C(=O)c2ccc(OC)c(O)c2OC)cc1OC,14.7%,29.5%,34.1%,25.9%,23.5%,22.8%,32%,34.3%,49.7%,53.1%,24.8%,58.9%,46%,46.9%,43%,38.5%,32%,15.2%,28.1%
COc1ccccc1NC(=O)C1CC(c2ccc(F)cc2)=NO1 (centres undefined),99.2%,103%,87.9%,96.8%,96.3%,104%,95.3%,96%,95.5%,107%,103%,89.8%,96.3%,82.9%,105%,107%,95.3%,104%,103%
COc1cccc(-c2nc3occn3c2-c2ccnc(NCCNS(=O)(=O)c3cccc4ccccc34)n2)c1,103%,96.7%,103%,97.8%,108%,99.6%,98.8%,93.7%,102%,115%,107%,114%,103%,85.7%,123%,99.6%,86.6%,123%,97.4%
O=C1Nc2cc(-c3ccc(NC(=O)C4CC4)cc3)ccc2/C1=C/c1ccc[nH]1,94.7%,101%,94.5%,94.7%,84%,104%,98.6%,110%,95.1%,119%,109%,47.6%,97.8%,80.2%,115%,106%,102%,98.7%,94.7%
Nc1c(C(=O)Nc2ccnc3ccccc23)sc2nc3c(cc12)CN(Cc1ccccc1)CC3,69.9%,103%,110%,83.7%,98%,45.5%,9.7% (active),49.4%,69.6%,102%,101%,66.1%,74.6%,62.2%,102%,68.4%,74.7%,26.1%,18.2%
COc1cc(C2=C(c3cn(C)c4ccccc34)COC2=O)cc(OC)c1OC,5.39% (active),7.04% (active),-31.3% (active),15.5%,13.8%,13.3%,0.365% (active),12.6%,2.86% (active),21.3%,27.7%,28.2%,25%,10.4%,44.2%,28%,7.16% (active),8.87% (active),12.2%
COc1cc(/C=N/NC(=O)c2cnn3c2NC(c2ccccc2)C3)ccc1Oc1ccccc1 (centres undefined),16.8%,0.454% (active),27.6%,39.2%,27.1%,19.6%,28.1%,12.6%,37.2%,34.9%,1.74% (active),58.1%,63.8%,51.5%,46.8%,27.6%,26%,29.3%,49.7%
O=C(C1CCC1)N1N=C(c2ccc(-n3ccc(C(F)(F)F)n3)cc2)CC1c1ccc[nH]1 (centres undefined),85.6%,89.8%,101%,95.9%,82.2%,76.5%,100%,90.5%,92.8%,104%,101%,90.4%,98.3%,94.4%,89.1%,102%,91.5%,89.9%,74.8%
O=[N+]([O-])CC(c1ccccc1)c1c[nH]c2ccccc12 (centres undefined),26.5%,12.5%,27.2%,58%,35.7%,86.1%,50.9%,35%,45.5%,59.9%,22.8%,67%,52.8%,67.3%,69.7%,71.1%,42%,46.9%,27.4%
CCCCCN1C=C/C(=C\C(=O)N(C)c2ccccc2Br)c2ccccc21,102%,98.3%,91.7%,94.6%,87.7%,92.1%,94.2%,81.6%,93.6%,105%,109%,91.2%,89.2%,87.8%,99.7%,104%,82.2%,96%,89.3%
CCCNC(=O)Oc1ccc(/C(=C(\C)c2ccccc2)c2ccc(OCCCN(C)C)cc2)cc1,38.7%,5.5% (active),86.2%,84.9%,68.8%,71.7%,86.2%,54.2%,75.6%,70.8%,92.6%,80.1%,77.4%,50%,84.8%,93.3%,83.4%,75.7%,66.5%
COc1ccc(-c2[nH][nH]c(=O)c2-c2nc3ccccc3s2)cc1,95.4%,106%,88.9%,102%,101%,102%,102%,98%,99.9%,112%,104%,99.9%,98.4%,86.6%,108%,106%,88%,99.1%,102%
CNC(=O)c1cc(Cn2nc(C)c(NC(=O)Nc3ccc(Cl)c(C(F)(F)F)c3)c2C)ccn1,98%,92.4%,68%,103%,86.7%,79.4%,91.8%,93.7%,98%,107%,82.3%,102%,98.6%,90.5%,103%,97.9%,93.6%,92.1%,90.8%
CCCCCCCCCCCCCCCC[N+]1(C)CCN(SN2CC[N+](C)(CCCCCCCCCCCCCCCC)CC2)CC1,54.2%,19.7%,50.3%,29.3%,23.2%,33%,95.4%,72.8%,34.1%,98.4%,95.9%,82.3%,72.5%,76.9%,53.3%,66.2%,43.4%,48.1%,57.1%
O=C(Cc1ccc(/C=C/C(=O)c2ncc[nH]2)cc1)Nc1ccc(Cl)cc1,-25% (active),0.843% (active),25.3%,4.9% (active),-60.6% (active),39%,52.5%,41.2%,-37.1% (active),67.9%,94.9%,65.2%,7.28% (active),2.84% (active),59.8%,42.7%,32.1%,-6.35% (active),5.1% (active)
N#Cc1c(NC(=O)NCc2ccccc2)sc2c1CCCC2,20.3%,12.8%,27%,34.1%,26.1%,26.9%,13.3%,39.3%,24%,64.9%,45.6%,57.8%,35.3%,47.2%,49.1%,46.2%,38.1%,16.6%,17.7%
CCCOC(=O)N[C@H]1CCc2c(Cl)c(OC)c(OC)c(OC)c2-c2ccc(SC)c(=O)cc21,12.9%,14.7%,31.2%,31%,23.2%,24%,-10.3% (active),30.9%,10.7%,68.8%,48.2%,48.1%,20.5%,23.1%,49.3%,30.7%,13.8%,7.4% (active),8.02% (active)
COc1ccc2c(c1)C(=O)CC(c1ccccc1OC)O2 (centres undefined),93.1%,107%,80.4%,98.8%,98.4%,104%,98.7%,85.8%,89.3%,106%,102%,73.2%,94.6%,96.9%,169%,101%,89.2%,109%,81%
Cc1ccc(NC(=O)c2cc(-c3nc4ccccc4s3)c(=O)n(NS(=O)(=O)c3ccc(Cl)cc3)c2N)cc1,96%,108%,77.5%,101%,104%,100%,97.8%,93.2%,102%,115%,103%,92.1%,101%,83.9%,136%,108%,85.1%,104%,97.9%
COc1cc2nc(-c3ccc(Cl)cc3)cc(OCCCN3CCC(O)CC3)c2cc1OC,19%,16.8%,39.6%,73.4%,54.5%,41.7%,-30% (active),-24.7% (active),-53.3% (active),70%,75.8%,56.7%,36.6%,51.3%,92.2%,35.1%,-5.22% (active),57.5%,44.1%
